This is an account of results in PubChem BioAssay (EPA / NIEHS).

The term AC50 denotes the midpoint of the concentration-response curve, whichever way the signal moves.

Molecules are shown by their SMILES. Active and inactive are the calls of the source. How the source made its calls: active means hit-call score of the fitted dose curve at least 0.9, where 1 is the maximum; inactive means score below 0.9.

The assay is described as follows: IUF_NPC2a_radial_glia_migration_120hr: Leibniz Research Institute for Environmental Medicine (IUF) 120-hour Neural Progenitor Cell Migration Assay for Radial Glia Migration (NPC2a) (AID 2284298). The procedure: IUF_NPC2-5 is a cell-based, multiplexed assay that uses hNPC, a human primary neural progenitor cells, with measurements taken at 72 or 120 hours after chemical dosing in a 96-well plate. Human neural progenitor cells (hNPC) are generated from human fetal brain cortex at gestational week (GW) 16-19. In the neural progenitor cell migration and differentiation assay (NPC2-5), hNPCs grown as spheres are plated on an extracellular matrix and migrate and differentiate out of the sphere core. The processes radial glia migration, neuronal and oligodendrocyte migration as well as neuronal differentiation, neuronal morphology and oligodendrocyte differentiation are studied using automated phase contrast imaging and automated fluorescence imaging in combination with high content image analysis. In parallel, the cell viability is assessed using an alamar blue viability assay and the cytotoxicity using a lactate dehydrogenase dependent membrane integrity assay.IUF_NPC2a_radial_glia_migration_120hr is one of 12 assay components measured from the IUF_NPC2-5 assay. The migration distance of radial glia at 120 hr is assessed in um from the edge of the sphere core to the edge of the migration area based on fluorescent images of Hoechst-positive nuclei. With the identification of each nucleus position around the sphere core, migration-related parameters can be calculated. First, a nuclei density distribution is calculated for which an algorithm determines relatively more and less dense nuclei areas. This calculation identifies the sphere core by the densest nuclei area in the image. The algorithm further assumes that nuclei density decreases from the sphere core to the periphery. When the nuclei density hits a pre-defined threshold, the outer boundaries of the migration area are determined and the sphere itself is mapped out in a polynomial bounding box. Derived from this box, the size of the migration area and the migration distance are calculated for each well.Data from the IUF_NPC2a_radial_glia_migration_120hr component was analyzed at the endpoint IUF_NPC2a_ radial_glia_migration_120hr in the positive analysis fitting direction relative to DMSO as the negative control and baseline of activity. Using a type of migration reporter, gain or loss-of-signal activity can be used to understand developmental effects.
Culture protocol: After the cell expansion period the cells are cultured for up to four weeks in which they are passaged every week as described in 3.6. Between one to three days after passaging spheres at a size of 0.3 mm are picked for the test method. For the assessment of neural progenitor cell migration and differentiation, the spheres are plated on poly-D-lysine/laminin coated 96-well flat bottom plates in differentiation medium (N2) to initiate migration and differentiation. Thereby one 0.3 mm big sphere is plated in the middle of a well. The differentiation medium consists of DMEM and Ham's F12 at a ratio of 3 to 1 supplemented with 1% N2 and 1% penicillin and streptomycin. Within 5 days NPCs radially migrate out of the sphere core and differentiate into radial glia cells (nestin positive), neurons (TUBB3 positive), oligodendrocytes (O4 positive) and astrocytes (GFAP positive). Cultivation during the test method is performed at 37C and 5% CO2 at a ph of 7.2-7.6.Exposure: 0.3 mm big hNPC are plated in the already prepared test conditions. Exposure starts at day 0 of differentiation and is continued over five days of differentiation until the experiment is terminated. Cells are fed with fresh medium at day 3 of differentiation. Therefore, half of the test condition solution (e.g. solvent control or compound dilution) is replaced by freshly prepared test condition solution.Test Method: Migration distance and cytotoxicity is determined after 72 hours based on brightfield images of each well. The assay is terminated by the assessment of cell viability and cytotoxicity as well as cell fixation after 120 h. […]
With `CC(C)(C)c1ccc(CSc2cnn(C(C)(C)C)c(=O)c2Cl)cc1`, the concentration at half-maximal activity (AC50) is 3.31 µM (active). With `COC(=O)N(OC)c1ccccc1COc1ccn(-c2ccc(Cl)cc2)n1`, the AC50 is 3.18 µM (active). Consider `CCOC(=O)CC(SP(=S)(OC)OC)C(=O)OCC` (centres undefined), for which the call was inactive.

As for `CCOc1cc(Oc2ccc(C(F)(F)F)cc2Cl)ccc1[N+](=O)[O-]`, the outcome was inactive. As to `N#Cc1nn(-c2c(Cl)cc(C(F)(F)F)cc2Cl)c(N)c1S(=O)C(F)(F)F` (centres undefined), the AC50 was 18.8 µM (active). Take `CCCCC(CC)COC(=O)c1ccccc1C(=O)OCC(CC)CCCC` (centres undefined): the molecule was called inactive. Turning to `C=CC1(C)OC(=O)N(c2cc(Cl)cc(Cl)c2)C1=O` (centres undefined), the result was inactive. Take `Cc1ccc(-c2c(Cl)nc(C#N)n2S(=O)(=O)N(C)C)cc1`: the concentration at half-maximal activity (AC50) is 33.6 µM (active). Consider `CNC(=O)ON=CC(C)(C)SC`, for which the call was inactive. On the same count and under the same terms, the value for `CO/C=C(/C(=O)OC)c1ccccc1Oc1cc(Oc2ccccc2C#N)ncn1` was “inactive”. Take `CN(C)C(=S)SSC(=S)N(C)C`: the concentration at half-maximal activity (AC50) is 47.3 µM (active). As for `COP(N)(=O)SC` (centres undefined), the molecule was called inactive. For `CCCCOC(=O)c1ccccc1C(=O)OCCCC`, the call was inactive.

Consider `COP(=S)(OC)Oc1nc(Cl)c(Cl)cc1Cl`, for which the outcome was inactive.
